Measured values published in ChEMBL document CHEMBL1961873, “Compounds: GSK PKIS; Assays: Nanosyn kinase panel” (2012).

What was measured:
[1] = system: Proto-oncogene tyrosine-protein kinase receptor Ret (Homo sapiens), P07949 [Y791F]; conditions: at 1 µM
[2] = molecular target: Macrophage-stimulating protein receptor (Homo sapiens) (UniProt Q04912); conditions: at 0.1 µM
[3] = molecular target: Macrophage-stimulating protein receptor (Homo sapiens) (UniProt Q04912); conditions: at 1 µM
[4] = molecular target: Proto-oncogene tyrosine-protein kinase ROS (Homo sapiens) (UniProt P08922); conditions: at 0.1 µM
Proto-oncogene tyrosine-protein kinase ROS (Homo sapiens), sequence (P08922 whole entry): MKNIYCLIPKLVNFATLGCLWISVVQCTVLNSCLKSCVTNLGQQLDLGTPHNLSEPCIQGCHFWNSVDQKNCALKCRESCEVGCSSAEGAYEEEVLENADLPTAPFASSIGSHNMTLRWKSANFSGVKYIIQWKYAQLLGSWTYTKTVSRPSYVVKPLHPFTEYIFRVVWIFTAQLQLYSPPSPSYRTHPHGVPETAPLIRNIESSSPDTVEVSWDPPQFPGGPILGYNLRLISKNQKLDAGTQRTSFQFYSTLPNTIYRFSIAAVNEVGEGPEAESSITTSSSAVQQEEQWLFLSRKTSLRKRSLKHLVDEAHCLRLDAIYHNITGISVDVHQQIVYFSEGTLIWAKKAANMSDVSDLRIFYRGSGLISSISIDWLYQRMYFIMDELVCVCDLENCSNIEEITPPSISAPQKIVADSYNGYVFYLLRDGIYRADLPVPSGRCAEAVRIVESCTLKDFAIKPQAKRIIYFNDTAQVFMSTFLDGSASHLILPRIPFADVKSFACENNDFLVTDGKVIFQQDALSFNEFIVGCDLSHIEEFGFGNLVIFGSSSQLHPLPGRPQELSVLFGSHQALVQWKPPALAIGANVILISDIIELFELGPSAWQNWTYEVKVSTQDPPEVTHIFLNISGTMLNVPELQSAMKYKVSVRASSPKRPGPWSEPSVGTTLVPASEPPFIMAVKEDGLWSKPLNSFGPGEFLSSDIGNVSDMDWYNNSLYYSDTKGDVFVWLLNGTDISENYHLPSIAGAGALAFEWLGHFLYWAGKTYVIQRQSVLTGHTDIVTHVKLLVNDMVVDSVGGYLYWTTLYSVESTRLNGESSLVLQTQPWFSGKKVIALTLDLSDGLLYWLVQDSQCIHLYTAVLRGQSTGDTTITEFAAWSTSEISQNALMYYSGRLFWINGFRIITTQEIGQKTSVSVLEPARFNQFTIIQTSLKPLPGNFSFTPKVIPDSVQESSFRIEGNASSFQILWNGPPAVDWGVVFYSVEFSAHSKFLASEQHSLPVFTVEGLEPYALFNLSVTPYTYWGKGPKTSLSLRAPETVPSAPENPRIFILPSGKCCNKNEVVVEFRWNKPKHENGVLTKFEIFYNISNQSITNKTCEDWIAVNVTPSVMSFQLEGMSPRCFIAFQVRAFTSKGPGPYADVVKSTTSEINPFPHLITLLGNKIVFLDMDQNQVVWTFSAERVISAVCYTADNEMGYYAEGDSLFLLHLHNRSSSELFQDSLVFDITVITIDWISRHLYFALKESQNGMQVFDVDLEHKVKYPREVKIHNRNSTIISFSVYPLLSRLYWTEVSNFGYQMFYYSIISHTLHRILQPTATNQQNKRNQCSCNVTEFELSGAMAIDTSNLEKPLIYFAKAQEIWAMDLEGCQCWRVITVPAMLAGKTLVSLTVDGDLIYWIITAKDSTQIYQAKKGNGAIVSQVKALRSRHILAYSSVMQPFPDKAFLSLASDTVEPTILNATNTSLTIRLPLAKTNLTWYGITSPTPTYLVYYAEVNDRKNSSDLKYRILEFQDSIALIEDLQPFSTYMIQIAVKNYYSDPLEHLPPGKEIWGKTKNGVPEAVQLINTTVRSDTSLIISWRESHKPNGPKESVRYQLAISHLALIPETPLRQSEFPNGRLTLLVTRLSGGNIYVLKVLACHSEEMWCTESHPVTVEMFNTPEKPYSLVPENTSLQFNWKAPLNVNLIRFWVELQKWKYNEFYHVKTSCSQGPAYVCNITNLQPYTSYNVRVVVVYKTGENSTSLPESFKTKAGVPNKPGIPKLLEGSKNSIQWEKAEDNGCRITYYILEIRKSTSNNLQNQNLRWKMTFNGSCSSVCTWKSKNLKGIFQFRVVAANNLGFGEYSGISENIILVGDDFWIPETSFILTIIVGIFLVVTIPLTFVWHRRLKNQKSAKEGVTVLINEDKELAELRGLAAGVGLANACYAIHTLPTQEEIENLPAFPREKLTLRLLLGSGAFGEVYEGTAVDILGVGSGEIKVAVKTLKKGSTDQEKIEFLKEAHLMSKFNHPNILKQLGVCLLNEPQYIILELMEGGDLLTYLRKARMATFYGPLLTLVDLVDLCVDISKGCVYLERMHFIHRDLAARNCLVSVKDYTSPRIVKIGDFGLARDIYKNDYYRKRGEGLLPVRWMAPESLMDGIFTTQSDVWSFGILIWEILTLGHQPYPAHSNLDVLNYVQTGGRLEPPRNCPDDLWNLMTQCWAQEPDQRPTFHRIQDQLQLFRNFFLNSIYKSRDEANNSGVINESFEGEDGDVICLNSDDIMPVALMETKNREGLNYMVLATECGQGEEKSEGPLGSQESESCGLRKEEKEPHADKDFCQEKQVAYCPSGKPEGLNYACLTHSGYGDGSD

[5] = molecular target: Proto-oncogene tyrosine-protein kinase ROS (Homo sapiens) (UniProt P08922); conditions: at 1 µM
[6] = molecular target: Proto-oncogene tyrosine-protein kinase Src (Homo sapiens) (UniProt P12931); conditions: at 0.1 µM
Proto-oncogene tyrosine-protein kinase Src (Homo sapiens), sequence (P12931 2-536 limits assumed): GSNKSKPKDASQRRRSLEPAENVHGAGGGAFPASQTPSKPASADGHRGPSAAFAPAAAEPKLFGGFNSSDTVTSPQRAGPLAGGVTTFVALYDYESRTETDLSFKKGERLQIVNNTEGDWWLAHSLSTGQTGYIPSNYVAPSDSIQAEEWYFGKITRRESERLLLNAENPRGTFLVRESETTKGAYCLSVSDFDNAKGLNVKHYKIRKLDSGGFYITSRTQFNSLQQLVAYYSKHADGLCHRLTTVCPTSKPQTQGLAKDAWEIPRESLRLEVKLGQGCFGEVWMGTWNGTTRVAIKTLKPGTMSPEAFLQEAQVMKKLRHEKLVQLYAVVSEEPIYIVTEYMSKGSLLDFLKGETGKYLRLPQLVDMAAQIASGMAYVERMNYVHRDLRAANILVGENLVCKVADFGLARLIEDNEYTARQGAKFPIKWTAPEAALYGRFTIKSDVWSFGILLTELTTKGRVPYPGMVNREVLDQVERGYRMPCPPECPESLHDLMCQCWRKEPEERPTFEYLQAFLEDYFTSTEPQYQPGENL

[7] = molecular target: Proto-oncogene tyrosine-protein kinase Src (Homo sapiens) (UniProt P12931); conditions: at 1 µM
[8] = molecular target: Tyrosine-protein kinase Srms (Homo sapiens) (UniProt Q9H3Y6); conditions: at 0.1 µM
Tyrosine-protein kinase Srms (Homo sapiens), sequence (Q9H3Y6 whole entry): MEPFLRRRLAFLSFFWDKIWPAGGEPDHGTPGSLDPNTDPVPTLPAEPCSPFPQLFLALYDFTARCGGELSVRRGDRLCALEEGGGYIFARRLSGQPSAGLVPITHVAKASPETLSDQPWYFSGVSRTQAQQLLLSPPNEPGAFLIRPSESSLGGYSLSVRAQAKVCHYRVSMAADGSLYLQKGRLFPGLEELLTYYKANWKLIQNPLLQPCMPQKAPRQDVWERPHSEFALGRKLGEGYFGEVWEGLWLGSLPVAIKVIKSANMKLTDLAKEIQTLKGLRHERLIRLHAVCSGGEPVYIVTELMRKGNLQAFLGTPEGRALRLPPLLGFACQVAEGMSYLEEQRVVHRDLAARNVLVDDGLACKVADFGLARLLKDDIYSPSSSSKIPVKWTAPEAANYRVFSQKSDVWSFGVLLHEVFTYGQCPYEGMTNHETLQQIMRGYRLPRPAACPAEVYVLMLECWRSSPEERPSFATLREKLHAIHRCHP

[9] = molecular target: Tyrosine-protein kinase Srms (Homo sapiens) (UniProt Q9H3Y6); conditions: at 1 µM
[10] = molecular target: Tyrosine-protein kinase SYK (Homo sapiens) (UniProt P43405); conditions: at 0.1 µM
[11] = molecular target: Tyrosine-protein kinase SYK (Homo sapiens) (UniProt P43405); conditions: at 1 µM
[12] = molecular target: T1, Tyrosine-protein kinase Tec (Homo sapiens) (UniProt P42680); conditions: at 0.1 µM
T1 sequence (whole entry): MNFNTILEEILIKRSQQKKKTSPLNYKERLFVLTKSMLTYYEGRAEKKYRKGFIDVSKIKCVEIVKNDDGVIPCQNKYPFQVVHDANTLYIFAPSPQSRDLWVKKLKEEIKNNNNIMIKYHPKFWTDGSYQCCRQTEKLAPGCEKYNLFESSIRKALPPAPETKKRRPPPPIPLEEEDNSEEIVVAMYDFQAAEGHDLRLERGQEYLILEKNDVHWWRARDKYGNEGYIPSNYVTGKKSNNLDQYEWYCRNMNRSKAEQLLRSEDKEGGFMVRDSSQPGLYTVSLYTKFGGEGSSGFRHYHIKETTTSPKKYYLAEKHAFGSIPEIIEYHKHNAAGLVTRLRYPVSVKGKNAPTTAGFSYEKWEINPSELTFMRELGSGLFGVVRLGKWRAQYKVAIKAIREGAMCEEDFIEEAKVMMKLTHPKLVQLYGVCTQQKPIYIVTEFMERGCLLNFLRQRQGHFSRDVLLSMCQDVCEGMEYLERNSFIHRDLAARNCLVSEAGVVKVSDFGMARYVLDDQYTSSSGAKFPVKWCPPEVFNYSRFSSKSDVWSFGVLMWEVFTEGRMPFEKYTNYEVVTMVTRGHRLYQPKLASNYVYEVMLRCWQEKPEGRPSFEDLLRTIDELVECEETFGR

[13] = molecular target: T1, Tyrosine-protein kinase Tec (Homo sapiens); conditions: at 1 µM
[14] = molecular target: Angiopoietin-1 receptor (Homo sapiens) (UniProt Q02763); conditions: at 0.1 µM
[15] = molecular target: Angiopoietin-1 receptor (Homo sapiens) (UniProt Q02763); conditions: at 1 µM
[16] = molecular target: T2, Non-receptor tyrosine-protein kinase TNK1 (Homo sapiens) (UniProt Q13470); conditions: at 0.1 µM
T2 sequence (whole entry): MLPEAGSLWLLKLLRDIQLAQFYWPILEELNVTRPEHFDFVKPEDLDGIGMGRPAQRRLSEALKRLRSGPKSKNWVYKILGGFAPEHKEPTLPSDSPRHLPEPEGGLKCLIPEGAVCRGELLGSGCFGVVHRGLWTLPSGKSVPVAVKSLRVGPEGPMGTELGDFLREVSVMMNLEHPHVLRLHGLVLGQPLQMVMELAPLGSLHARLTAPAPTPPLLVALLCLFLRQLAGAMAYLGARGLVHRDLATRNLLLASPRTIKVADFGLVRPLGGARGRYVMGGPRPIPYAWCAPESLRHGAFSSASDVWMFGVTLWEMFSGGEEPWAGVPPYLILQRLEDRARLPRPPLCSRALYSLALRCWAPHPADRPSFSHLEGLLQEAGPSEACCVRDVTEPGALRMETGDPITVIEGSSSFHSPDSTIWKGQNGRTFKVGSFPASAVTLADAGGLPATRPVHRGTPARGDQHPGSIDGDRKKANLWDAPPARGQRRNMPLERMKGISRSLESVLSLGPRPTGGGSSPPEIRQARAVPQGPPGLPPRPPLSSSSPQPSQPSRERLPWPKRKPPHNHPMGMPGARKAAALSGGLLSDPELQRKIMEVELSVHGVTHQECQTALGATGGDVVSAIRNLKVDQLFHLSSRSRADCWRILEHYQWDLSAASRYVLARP

[17] = molecular target: T2, Non-receptor tyrosine-protein kinase TNK1 (Homo sapiens); conditions: at 1 µM
[18] = molecular target: Activated CDC42 kinase 1 (Homo sapiens) (UniProt Q07912); conditions: at 0.1 µM
[19] = molecular target: Activated CDC42 kinase 1 (Homo sapiens) (UniProt Q07912); conditions: at 1 µM
[20] = molecular target: High affinity nerve growth factor receptor (Homo sapiens) (UniProt P04629); conditions: at 0.1 µM;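 further: each value is a mean of replicate percent inhibition readings against TRKA kinase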

Macrophage-stimulating protein receptor (Homo sapiens), sequence (Q04912 25-304 limits assumed): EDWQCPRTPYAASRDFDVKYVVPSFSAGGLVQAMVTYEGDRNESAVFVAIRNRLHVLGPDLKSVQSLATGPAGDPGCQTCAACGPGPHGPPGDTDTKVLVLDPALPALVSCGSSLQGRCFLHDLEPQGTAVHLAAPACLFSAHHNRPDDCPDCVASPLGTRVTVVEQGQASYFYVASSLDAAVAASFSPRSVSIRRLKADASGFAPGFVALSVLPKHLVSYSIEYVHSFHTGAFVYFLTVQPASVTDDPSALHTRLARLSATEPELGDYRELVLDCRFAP
Macrophage-stimulating protein receptor (Homo sapiens), sequence (Q04912 310-1400 limits assumed): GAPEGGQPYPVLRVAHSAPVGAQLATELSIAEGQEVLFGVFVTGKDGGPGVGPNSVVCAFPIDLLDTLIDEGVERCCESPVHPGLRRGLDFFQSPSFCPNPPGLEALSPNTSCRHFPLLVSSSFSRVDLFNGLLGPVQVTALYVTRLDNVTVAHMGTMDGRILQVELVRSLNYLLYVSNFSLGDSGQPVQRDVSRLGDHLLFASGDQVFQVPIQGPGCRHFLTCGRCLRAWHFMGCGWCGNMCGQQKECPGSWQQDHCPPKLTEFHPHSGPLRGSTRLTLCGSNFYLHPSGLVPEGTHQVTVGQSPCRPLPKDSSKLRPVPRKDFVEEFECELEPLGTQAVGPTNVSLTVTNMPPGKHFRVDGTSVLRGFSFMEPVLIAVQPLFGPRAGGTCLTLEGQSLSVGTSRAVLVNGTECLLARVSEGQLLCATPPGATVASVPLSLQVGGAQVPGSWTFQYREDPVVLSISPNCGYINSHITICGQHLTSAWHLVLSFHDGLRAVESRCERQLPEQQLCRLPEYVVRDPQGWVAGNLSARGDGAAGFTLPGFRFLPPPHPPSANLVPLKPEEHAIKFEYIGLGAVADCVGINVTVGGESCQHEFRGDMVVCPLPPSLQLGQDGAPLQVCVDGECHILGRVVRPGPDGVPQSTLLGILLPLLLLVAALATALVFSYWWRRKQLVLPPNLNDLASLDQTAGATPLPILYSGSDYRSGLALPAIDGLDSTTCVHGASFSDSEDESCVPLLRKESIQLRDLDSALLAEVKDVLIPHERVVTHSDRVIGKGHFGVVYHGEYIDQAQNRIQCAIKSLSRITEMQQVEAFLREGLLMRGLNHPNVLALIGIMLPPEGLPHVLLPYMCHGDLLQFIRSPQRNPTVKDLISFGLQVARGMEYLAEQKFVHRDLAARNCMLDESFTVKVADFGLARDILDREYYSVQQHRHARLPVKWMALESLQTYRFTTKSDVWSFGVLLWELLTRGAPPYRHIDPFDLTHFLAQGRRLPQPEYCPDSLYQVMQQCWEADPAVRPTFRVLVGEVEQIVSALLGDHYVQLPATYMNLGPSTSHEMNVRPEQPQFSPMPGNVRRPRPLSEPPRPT

Row | Compound | inhibition [1] [%] | inhibition [2] [%] | inhibition [3] [%] | inhibition [4] [%] | inhibition [5] [%] | inhibition [6] [%] | inhibition [7] [%] | inhibition [8] [%] | inhibition [9] [%] | inhibition [10] [%] | inhibition [11] [%] | inhibition [12] [%] | inhibition [13] [%] | inhibition [14] [%] | inhibition [15] [%] | inhibition [16] [%] | inhibition [17] [%] | inhibition [18] [%] | inhibition [19] [%] | inhibition [20] [%]
1 | COc1ccc2cc(-c3c(-c4ccncc4)nc(-c4ccc(S(C)(=O)=O)cc4C)n3C)ccc2c1 | 26.6 | 0.23 | -0.19 | 6.07 | 8.9 | 3.38 | 11.2 | 1.11 | 5.61 | 0.01 | 0.26 | 4.38 | 5.26 | 75 | 78.7 | 4.94 | 29.3 | 0.74 | 3.77 | 3.75
2 | N#Cc1ccc(Oc2nccc(-c3c(-c4ccc(F)cc4)ncn3C3CCNCC3)n2)cc1 | 9.04 | 5.63 | 4.9 | 5 | 7.93 | 7.01 | 6.12 | -3.21 | -3.22 | -0.77 | -3.55 | 2.34 | 5.61 | 3.13 | 8.62 | -0.15 | 2.6 | 0.82 | 2.05 | 2.46
3 | NC(=O)c1ccc(Oc2nccc(-c3c(-c4ccc(F)cc4)ncn3C3CCNCC3)n2)cc1 | 3.63 | 4.31 | 6.11 | 9.43 | 7.5 | 13 | 13.6 | -3.65 | -3.42 | -0.16 | 2.71 | 8.39 | 6.14 | 5.16 | 6.4 | 4.4 | 4.01 | 0.55 | 1.67 | 2.53
4 | O=C(NCC1CC1)c1ccc(-c2cccc(C(=O)NC3CC3)c2)cc1 | 24.5 | 4.01 | 0 | 3.69 | 6.33 | 2.23 | 7.22 | -2.13 | -0.43 | -0.53 | -1.45 | 2.57 | 6.01 | 2.21 | 6.47 | 1.89 | -2.48 | 0.86 | 1.39 | 4.07
5 | O=C(Nc1n[nH]c2cc(-c3cc(F)ccc3F)ccc12)C1CC1 | 11.5 | 4.71 | 1.65 | 5.51 | 5.37 | -1.08 | 8.62 | -0.64 | -2.57 | -7.24 | 1.24 | 2.72 | 4.04 | 3.35 | 9.26 | 1.68 | 7.03 | -0.01 | -0.8 | 3.75
6 | CS(=O)(=O)CCNCc1cc(-c2cc3c(Nc4ccc(OCc5cccc(F)c5)c(Cl)c4)ncnc3s2)cs1 | 9.4 | 2.33 | 4 | 6.34 | 10 | 10.7 | 14.7 | -2.71 | -1.03 | -1.05 | 1.7 | 7.25 | 7 | 8.64 | 10.7 | 1.8 | 6.39 | 1.66 | 5.79 | 2.34
7 | CCc1nccc2c1nc(-c1nonc1N)n2CC | 13.1 | -3.47 | 4.96 | 3.74 | 5.33 | -0.62 | 10.1 | -1.58 | -3.49 | -1.01 | 10.7 | 1.47 | 5.82 | 2.53 | 5.08 | 0.71 | -5.44 | -0.52 | -0.83 | –
8 | Fc1ccc(-c2ncn(CCCN3CCOCC3)c2-c2ccncc2)cc1 | 7.08 | -2.7 | 0.97 | 2.12 | 4.63 | 3.31 | 1.01 | -3.46 | -3.16 | 2.97 | -1.02 | -0.04 | 2.36 | 1.37 | 1.99 | 0.29 | -6.97 | -0.82 | -1.72 | -2.6
9 | NC(=O)c1cc(-c2ccncc2)cc(-c2ccccc2)c1N | 42.3 | 4.63 | 2.14 | 5.79 | 14.7 | 10.4 | 59.8 | 0.18 | 5.81 | -0.73 | 1.64 | 18.5 | 58.7 | 3.02 | 6.28 | 1.93 | 6.5 | 1.25 | 7.25 | 1.66
10 | CN(C)c1ccc2c(c1)/C(=C/Nc1ccc(S(N)(=O)=O)cc1)C(=O)N2 | 47 | -0.09 | 7.23 | 4.66 | 8.86 | -4.52 | 27.4 | 1.2 | 3.48 | – | 0.31 | 1.4 | 2.35 | 1.03 | 5.59 | 0.71 | 5.7 | 0.14 | 1.79 | 6.93
11 | Fc1ccc(-c2nc3n(c2-c2ccncc2)CCS3)cc1 | 9.79 | -2.87 | 6.64 | 7.49 | 6.54 | 3.03 | 8.62 | -2.19 | -4.01 | -6.2 | 2.02 | 0.9 | 2.31 | 3.17 | 5.76 | 1.24 | -1.81 | 0.78 | 0.1 | 2.38
12 | CNC(=O)c1cncc(/C=C/c2c(C)cccc2C)c1 | 17.6 | 1.75 | 0.77 | -2.1 | 1.85 | 17.5 | 59 | 2.41 | 9.33 | 0.05 | -0.51 | 5.68 | 38.2 | -0.16 | 7.69 | 0.82 | 16.5 | 0.76 | 9.44 | 3.36
13 | COc1cc(N2CCN(C(C)C)CC2)ccc1Nc1nc(Nc2ccc(F)cc2C(=O)NC[C@@H](O)CO)c2cc[nH]c2n1 | 13.9 | 7.42 | 2.76 | 17.8 | 60 | 3.75 | 9.14 | -2.12 | -0.49 | -1.02 | -2.57 | 1.33 | 1.93 | 2.59 | 6.08 | 14.7 | 60.5 | 3.26 | 9.35 | 3.81
14 | Fc1ccc(-c2ncn(C3CCNCC3)c2-c2ccnc(Oc3ccc(F)c(F)c3)n2)cc1 | 9.54 | 4.15 | 2.54 | 5.19 | 4.41 | 5.82 | 7.25 | -3.17 | -3.06 | -1.2 | -2.3 | -2.35 | 0.11 | 0.38 | 3.09 | 0.22 | 4.28 | -0.47 | -0.07 | 2.3
